In PubChem BioAssay AID463173 (ICCB-Longwood Screening Facility, Harvard Medical School, 2010) one finds survival data, which are given here for 91 compounds.

SMILES strings stand for the structures. The campaign covered roughly 52,000 compounds. About 4,300 (8.3%) were called active. Cut-off read from the data, not from the text of the source: active = survival mostly below about 52% (no sharp cut-off); inactive = mostly above about 56%. Shown is part of a subset that was picked to be rich in actives.

This assay has as its system DeltatarO mutant. Briefly: S. aureus survival, RN4220 and DeltatarO strains – OD600, teichoic acid synthesis inhibitors, primary screen (AID 463173). As to conditions: S. aureus RN4220 wild type/DeltatarO growth, OD600, 18 h, hits give low values, screened at 18.75 µg/mL (by protocol).
Take `COc1ccc(NC(=O)CN2CCN(Cc3ccccc3Cl)S2(=O)=O)cc1Cl`: the survival is 41% (inactive).

As to `CCc1ccc(NC(=O)c2ccc3c(c2)nnn3CC)cc1`, the survival was -4% (active).

For the compound `O=C(c1cccs1)N1CCC(Cc2ccccc2)CC1`, the survival was 86% (inactive).

For the compound `CC(CNC(=O)c1ccc2nc(Cc3ccccc3)oc2c1)c1ccccc1` (stereo unspecified), the survival was 70% (inactive).

For `COc1cc(Cl)c(NS(=O)(=O)c2ccc3c(c2)CC(C)N3C(=O)C2CCC2)c(OC)c1` (stereo unspecified), the survival is 80% (inactive).

As for `COc1ccc(-n2nc3ccc(NC(=O)c4c(OC)cccc4OC)cc3n2)cc1`, the survival is 135% (inactive).

For `CCOc1ccc(-n2nc(CO)c(C(=O)NCc3cccnc3)n2)cc1`, the survival was 44% (active).

`COc1cc(-c2nc3n(n2)C(c2ccc(F)cc2)C(C(N)=O)=C(C)N3)cc(OC)c1OC` (stereo unspecified): the survival was 91% (inactive).

With `COc1cccc(CNC(=O)CN2C(=O)COc3ccc(S(=O)(=O)Nc4ccccc4)cc32)c1`, the survival was 77% (inactive).

Take `CCOC(=O)N1CCN(C(=O)CN(c2cc(C)ccc2OC)S(=O)(=O)c2ccc(C)cc2)CC1`: the survival was 87% (inactive).

On to `CC(=O)N1CCc2c(sc3c2c(=O)n(-c2ccccc2Cl)c(=O)n3Cc2cccc(C)c2)C1`, for which the survival is 74% (inactive).

In the case of `CCOC(=O)c1ccc(NC(=O)CSc2nc(C)c(Cc3ccccc3)c(=O)[nH]2)cc1`, the survival is 45% (active).

`COc1cccc(NC(=O)c2nnn(Cc3ccc(OC)c(Br)c3)c2N)c1`: the survival is 57% (inactive).

On to `Cc1ccccc1NS(=O)(=O)c1nnc(NC(=O)c2ccc(Cl)cc2)s1`, for which the survival was 41% (active).

`CCOC(=O)C1CCN(C(=O)Cn2ncc3c([nH]c4ccccc43)c2=O)CC1`: the survival is 25% (active).

Take `Cn1cc(-c2cc3n(n2)CCC(=O)N3CCCC(=O)Nc2ccccc2F)c2ccccc21`: the survival was 134% (inactive).

Turning to `O=C(NCc1ccccc1)c1ccc2nc(CCc3ccccc3)oc2c1`, the survival is 0% (active).

Consider `O=C(NCCn1cc(SCc2ccc(C(F)(F)F)cc2)c2ccccc21)c1ccccc1F`, for which the survival is 36% (active).

With `COc1ccc(C)cc1NC(=O)NCc1ccc2c(c1)CCN2C(=O)c1ccccc1`, the survival was 105% (inactive).

For `CSc1cccc(Nc2cc(C(=O)NCCCN(Cc3ccccc3)C(C)C)c3ccccc3n2)c1`, the survival was 88% (inactive).

As to `Cc1ccc(C(C(=O)NCc2ccccc2)N(C(=O)C2COc3ccccc3O2)c2cccc(O)c2)o1` (stereo unspecified), the survival was 45% (active).

In the case of `COc1ccc(C)c2sc(N(Cc3cccnc3)C(=O)COc3ccccc3)nc12`, the survival was 85% (inactive).

Regarding `CCn1c(=O)c2sccc2n2c(CCC(=O)Nc3ccc(OC)cc3OC)nnc12`, the survival is 82% (inactive).

For the compound `CC1(C)CC(=O)C2=C(C1)OC(N)=C(C#N)C2c1ccc2c(c1Cl)OCO2` (stereo unspecified), the survival was 97% (inactive).

For the compound `Cc1cc(NC2C3CC4CC(C3)CC2C4)n2ncnc2n1` (stereo unspecified), the survival was 105% (inactive).

As for `Cc1ccc(NC(=O)Cn2c(=O)ccc3cc(S(=O)(=O)N4CCCC4)ccc32)cc1N(C)C`, the survival is 32% (active).

On to `COc1cccc(NC(=O)CSc2nc3ccc(NC(=O)c4ccco4)cc3s2)c1`, for which the survival is 77% (inactive).

For the compound `CC(Nc1ccc(-c2nc(-c3cccnc3)no2)cc1[N+](=O)[O-])c1ccccc1` (stereo unspecified), the survival was 79% (inactive).

Take `CNC(=O)c1c(NC(=O)/C=C/c2ccccc2)sc2c1CCC2`: the survival is 87% (inactive).

Consider `O=C(CCCn1c(=O)c2ccccc2n(CC(=O)Nc2cccc(Cl)c2)c1=O)NCc1ccc2c(c1)OCO2`, for which the survival was 76% (inactive).

Take `CCOC(=O)COc1ccc(CC)cc1C(=O)c1ccn2nc(-c3ccc(C)cc3)cc2n1`: the survival was 75% (inactive).

`Cc1ccc(NC(=O)N2CCC(CN3CCCC3)CC2)c(C)c1`: the survival was 80% (inactive).

For the compound `COc1ccc(OCc2ccc(-c3nc(C#N)c(N4CCN(c5ccccc5)CC4)o3)o2)cc1`, the survival is 77% (inactive).

With `CCOC(=O)Cn1c(=O)n(CC2CCCO2)c2nc(-c3ccc(CC)cc3)nc(C(N)=O)c21` (stereo unspecified), the survival is 72% (inactive).

`CCOC(=O)c1ccccc1NC(=O)N(C(C)C)C1CCN(C(C)=O)CC1`: the survival is 73% (inactive).

Take `Cc1cc2n(n1)CCCN2C(=O)Nc1ccccc1C(F)(F)F`: the survival is 76% (inactive).

As for `Cc1cc(=O)oc2ccccc12`, the survival is 83% (inactive).

As to `COc1ccccc1NC(=O)Cn1c(SCC(=O)N(C)c2ccccc2)nc2ccccc21`, the survival was 119% (inactive).

For the compound `Cn1c(=O)c2c(c3ccccc31)OC(=O)CC2c1cccc(F)c1` (stereo unspecified), the survival is 59% (inactive).

Turning to `CCOc1ccc(N(C)C(=O)c2oc(=O)c3ccccc3c2-c2ccccc2)cc1`, the survival was 55% (inactive).

For `CCN1CCOC(=O)C1CC(=O)Nc1cc(Cl)ccc1OC` (stereo unspecified), the survival is 50% (inactive).

For `CCCCC(=O)Nc1ccc(C(=O)OCc2cc(=O)n3ccsc3n2)cc1`, the survival was 75% (inactive).

With `Cc1c(C(=O)N(C)C)sc2c1c(=O)n(-c1ccc(F)cc1)c(=O)n2Cc1ccccc1C#N`, the survival was 76% (inactive).

Consider `CCCOc1ccc(NC(=O)CC2C(=O)N(c3ccc(C)cc3)C(=O)N2Cc2cccc(OC)c2)cc1` (stereo unspecified), for which the survival is 46% (active).

Take `Cc1cccc(C)c1Nc1c(-c2ccccc2F)nc2cccc(C)n12`: the survival was 6% (active).

For `CSc1ccc(-c2ccc3c(c2)OCCO3)nn1`, the survival was 91% (inactive).

`CCCNc1nc2c(c(=O)n(C)c(=O)n2C)n1CC(O)COc1ccccc1` (stereo unspecified): the survival was 62% (inactive).

As to `Cc1ccc(C(c2cccc(Br)c2)c2c(C)[nH]c3ccccc23)s1` (stereo unspecified), the survival was 65% (inactive).

Consider `Cc1ccc(CNC(=O)c2c3c(nc4ccccc24)C(=O)N(C2CCCCC2)C3)cc1`, for which the survival was 91% (inactive).

In the case of `COc1ccc(OC)c(NC(=O)C2CCN(S(=O)(=O)c3ccc4c(c3)CC(C)N4C(C)=O)CC2)c1` (stereo unspecified), the survival is 75% (inactive).

With `COc1ccc(C(=O)Nc2ccc3nc4n(c(=O)c3c2)CCCCC4)cc1OC`, the survival is 91% (inactive).

`COc1ccc(S(=O)(=O)NCCSc2nnnn2-c2ccccc2)cc1OC`: the survival was 127% (inactive).

As to `Cc1ccc2oc3c(c(=O)c2c1)C(c1ccc(OCC(N)=O)cc1)N(Cc1ccc2c(c1)OCO2)C3=O` (stereo unspecified), the survival was 93% (inactive).

Regarding `COC(=O)Nc1c(-c2ccccc2)nc2ccc(C)cn12`, the survival was 74% (inactive).

`COc1ccc(OC)c(CCNC(=O)CCCn2c(=O)c3cccn3c3ccc(F)cc32)c1`: the survival is 88% (inactive).

In the case of `O=C(CNCC1CCCCC1)Nc1cccc(F)c1`, the survival was 88% (inactive).

Turning to `CN(C)CCNC(=O)CCCn1c(=O)c2cccn2c2ccccc21`, the survival was 64% (inactive).

Take `Cc1cccc(N(C)S(=O)(=O)c2cc(-c3cnc(C4CC4)o3)ccc2C)c1`: the survival is 100% (inactive).

Take `COc1ccc(OC)c(CNS(=O)(=O)c2ccc(-c3cc(C(F)(F)F)on3)s2)c1`: the survival was -4% (active).

Consider `CC(C)(C)c1ccc(S(=O)(=O)N2CCC(c3ccncc3)CC2)cc1`, for which the survival is 109% (inactive).

For `COc1c(Cl)cc(Cl)cc1CNCCSc1nnnn1C`, the survival is 74% (inactive).

Regarding `COc1ccc(C2C(C(=O)Nc3ccccc3)=C(C)Nc3nc(-c4ccccc4)nn32)cc1OC` (stereo unspecified), the survival is 85% (inactive).

As to `CCc1ccc(OCC(=O)N(Cc2ccc(C)o2)C2CCS(=O)(=O)C2)cc1` (stereo unspecified), the survival was 110% (inactive).

Regarding `COc1ccc(OC)c(NC(=O)c2nnn(CC(=O)Nc3ccc(C(C)C)cc3)c2N)c1`, the survival is 63% (inactive).

Take `CCN1CCN(Cc2c(O)ccc3oc(C)c(C(=O)Nc4ccc(OC)c(Cl)c4)c23)CC1`: the survival is 66% (inactive).

For the compound `CCc1ccc(S(=O)(=O)Nc2cc(-c3cn4ccccc4n3)ccc2C)cc1`, the survival is 74% (inactive).

Turning to `COc1ccc(NC(=O)CN2C(=O)CCc3cc(S(=O)(=O)N4CCOCC4)ccc32)c(OC)c1`, the survival is 80% (inactive).

In the case of `Cc1cc2nn(-c3ccc(F)cc3)nc2cc1NC(=O)c1cccc2c(Cl)cccc12`, the survival was 59% (inactive).

Turning to `COc1ccccc1-c1nnc(C2CCN(C(=O)c3ccc(C)cc3)CC2)o1`, the survival is 91% (inactive).

On to `CCOc1ccc(CCNC(=O)CS(=O)(=O)Cc2nc(-c3ccc(OC)cc3)oc2C)cc1`, for which the survival is 83% (inactive).

On to `CCOc1ccc(-n2c(C)nc3cc(C(=O)NCCC4=CCCCC4)ccc32)cc1`, for which the survival is -4% (active).

On to `CCOC(=O)c1cnc2cc(C(F)(F)F)ccc2c1Nc1cc(C)ccc1OC`, for which the survival was 71% (inactive).

Consider `COc1ccc(-c2nc3c(c(SCC(=O)N4CCCCC4)n2)Cc2cc(C)ccc2O3)cc1`, for which the survival is 84% (inactive).

Turning to `Cn1c(NN)nc2c(c1=O)C1(CCCC1)Cc1ccccc1-2`, the survival was 59% (inactive).

`Cc1ccc(Nc2c(-c3ccccn3)nc3ccc(Br)cn23)cc1`: the survival was 72% (inactive).

Take `O=C(c1cccc(Cl)c1)N(Cc1ccco1)Cc1ccccc1Cl`: the survival is 32% (active).

Consider `CCOC(=O)c1cnc2cc(C(F)(F)F)ccc2c1N1CCN(c2cccc(Cl)c2)CC1`, for which the survival was 84% (inactive).

For the compound `O=S(=O)(c1ccccc1)N1CCC(O)(c2ccccc2)C2CCCCC21` (stereo unspecified), the survival was 73% (inactive).

For `CCOC(=O)c1cnc2cc(-c3ccc(Cl)cc3)nn2c1-c1ccccc1`, the survival is 68% (inactive).

With `Clc1ccc2nc(Nc3ccccc3Cl)nc(-c3ccccc3)c2c1`, the survival was 75% (inactive).

As for `COc1cccc(-c2ccc3c(N)c(C(=O)NCc4ccc(Cl)cc4)sc3n2)c1`, the survival is 41% (active).

Take `O=C(C1CCN(c2ncnc3c2nc2n3CCCCC2)CC1)N1CCN(c2ccc(Cl)cc2)CC1`: the survival was 81% (inactive).

As for `CCOC(=O)c1c(S(=O)(=O)N2CCCC(C(=O)NCc3cccc(OC)c3)C2)c(C)n(C)c1C` (stereo unspecified), the survival is 117% (inactive).

On to `Cc1ccc(-c2noc(-c3ccccc3OCC(=O)Nc3ccccc3[N+](=O)[O-])n2)cc1`, for which the survival was 60% (inactive).

Turning to `O=C(NCCc1ccc(Cl)cc1)c1ccc2c(c1)N(Cc1ccccc1F)C(=O)c1ccccc1S2(=O)=O`, the survival is 79% (inactive).

Turning to `COc1ccc(S(=O)(=O)c2c(SC)nn(CC(=O)Nc3ccc(C)c(Cl)c3)c2N)cc1`, the survival was 83% (inactive).

`CCOC(=O)c1c(C)oc2nc(C)nc(Nc3ccc(CC)cc3)c12`: the survival is 115% (inactive).

In the case of `Cc1ccc(CNC(=O)c2ccc3c(c2)N(Cc2cccc(C)c2)C(=O)CS3)cc1`, the survival is 46% (active).

Take `Cc1cccc(OCC(=O)Nc2cccc(-c3nc4ccccc4s3)c2)c1`: the survival was 7% (active).

Turning to `Cc1ccsc1CN(C(=O)COc1ccccc1Cl)C1CCS(=O)(=O)C1` (stereo unspecified), the survival was 86% (inactive).

As for `CCOc1ccccc1NC(=O)C1CCN(S(=O)(=O)c2cc(Br)cc3c2N(C(C)=O)CC3)CC1`, the survival is 69% (inactive).
